The results in this text go back to PubChem BioAssay (NCATS).

Each structure is given as a SMILES string. The source made the active and inactive calls. The call rests on the fitted dose curve; in most records, active means well fitted activation curve with a large enough effect; inconclusive means small, poorly fitted or top-dose-only effect; inactive means flat fitted curve, though single readings scatter.

The nature of this test: Cellular Toxicity (caspase-3) N2a (AID 665).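 Further: compound exposure lasted 16 h at 37 °C before readout.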 To be noted: N2a cells, luminescence, normalized: DMSO 0%, 10 µM staurosporine 100%; series mostly up to 92.2 µM; caspase-3 activation: at the top concentration. In short, it runs like this: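 Mouse N2a neuroblastoma cells, 1500 per well, treated 16 h at 37 °C in complete medium; caspase-3/7 activity by Caspase-Glo luminescence after 1 h. Normalized to DMSO and 10 uM staurosporine; AC50 from Hill fits.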
`O=CNc1ccccc1`: the “caspase-3 activation” value is -0.0609% (inactive).

For the compound `Cc1ccc(C#N)cc1`, the “caspase-3 activation” value was -2.04% (inactive).

In the case of `CC(C)C=O`, the “caspase-3 activation” value was -2.05% (inactive).

In the case of `CCCCCCC=O`, the “caspase-3 activation” value is -0.231% (inactive).

Consider `CN(C)c1cccc(O)c1`, for which the “caspase-3 activation” value is -0.785% (inactive).

Consider `O=C(O)c1ccc(Cl)cc1Cl`, for which the “caspase-3 activation” value is -0.485% (inactive).

In the case of `CCCC(Cl)CCCC(Cl)CCC(Cl)CCC(Cl)CCC(Cl)CCCC(Cl)CCC` (stereo not drawn), the “caspase-3 activation” value was -4.47% (inactive).

On to `CNC(=O)c1ccccc1`, for which the “caspase-3 activation” value is -1.72% (inactive).

With `ClCCl`, the “caspase-3 activation” value is -2.57% (inactive).

`CC(=O)Nc1ccc(C)cc1`: the “caspase-3 activation” value was -5% (inactive).

Regarding `CC(C)(c1cc(Br)c(OCC(Br)CBr)c(Br)c1)c1cc(Br)c(OCC(Br)CBr)c(Br)c1` (stereo not drawn), the “caspase-3 activation” value was -0.861% (inactive).

With `CC(=O)Nc1ccc(N)cc1`, the “caspase-3 activation” value is 1.97% (inactive).

Turning to `Cc1ccccc1C(N)=O`, the “caspase-3 activation” value is -2.14% (inactive).

As to `CC(=O)C1(C)CC2=C(CCCC2(C)C)CC1C` (stereo not drawn), the “caspase-3 activation” value was -2.03% (inactive).

With `CC(C=O)Cc1ccc(C(C)(C)C)cc1` (stereo not drawn), the “caspase-3 activation” value is -1.47% (inactive).

On to `CCCCN(CCO)CCCC`, for which the “caspase-3 activation” value was -4.58% (inactive).

Consider `CC(O)CC(C)O` (stereo not drawn), for which the “caspase-3 activation” value is -0.058% (inactive).

In the case of `OCCO`, the “caspase-3 activation” value was -3.06% (inactive).

Take `CC(=O)OC(C)=O`: the “caspase-3 activation” value was -3.43% (inactive).

In the case of `NS(=O)(=O)O`, the “caspase-3 activation” value was 4.08% (inactive).

As to `CCOC(=O)C(C)C(C)=O` (stereo not drawn), the “caspase-3 activation” value is -0.902% (inactive).

On to `Cc1ccc(C)c([N+](=O)[O-])c1`, for which the “caspase-3 activation” value was 5.73% (inactive).

As to `C=C(C)C(=O)OCCCCCCCCCC`, the “caspase-3 activation” value is -3.64% (inactive).

Take `COC(=O)CCCC(=O)OC`: the “caspase-3 activation” value is -3.24% (inactive).

Regarding `c1ccc(Nc2ccccc2)cc1`, the “caspase-3 activation” value was -3.49% (inactive).

On to `O=C(O)c1cc(Cl)cc(Cl)c1`, for which the “caspase-3 activation” value is -4.77% (inactive).

As for `CC/C=C1/OC(=O)c2ccccc21`, the “caspase-3 activation” value is -3.25% (inactive).

For `Cc1ccco1`, the “caspase-3 activation” value was -0.992% (inactive).

Consider `NCCCCCCN`, for which the “caspase-3 activation” value is -3.32% (inactive).

On to `BrC/C=C/CBr`, for which the “caspase-3 activation” value is 0.986% (inactive).

Consider `CC(=C/C=C/C(C)=C/C=C/C=C(C)/C=C/C=C(C)/C=C/C(=O)O)/C=C/C(=O)O`, for which the “caspase-3 activation” value is -2.42% (inactive).

With `CCOC(C)(C)C`, the “caspase-3 activation” value was -3.46% (inactive).

As for `O=C(O)c1cccc(Cl)c1Cl`, the “caspase-3 activation” value was -3.14% (inactive).
